About 12,000 (3.5%) of roughly 340,000 compounds were called active. Inconclusive results (about 18%) are left out. Calls follow the shape of the dose curve; as a rule, active = well fitted inhibition curve with a large enough effect; inconclusive = small, poorly fitted or top-dose-only effect, or another doubt; inactive = no such curve, though single readings can be large or run the other way. The full list was thinned out, with actives kept by preference.
test: qHTS Assay for Inhibitors of Hepatitis C Virus (HCV); conditions: Huh7.5.1 HCVcc-Cre infection, luciferase reporter, 44 h; series mostly up to 41.8 µM; activity change, negative = inhibition: at the top concentration
Procedure, shortened: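 A cell-based infection assay in which seeded cells (1,000 per well) receive test compound after 4 h, are inoculated with HCVcc-Cre at approximately 0.5 moi, and are incubated 44 h before luminescence detection.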
% is scaled to controls: 0 for no effect and ±100 for the full control effect; potency is read from the fitted curve at half-maximal effect.

Row | SMILES | Potency | activity change, negative = inhibition
1 | O=C(CC1SCCNC1=O)Nc1ccc(Cl)c(Cl)c1 (stereo unspecified) |  | 13.4% (inactive)
2 | COc1ccc(-c2cc(C(=O)N3CCN(c4ccc(F)cc4)CC3)no2)cc1 | 22.4 µM (active) | 
3 | CC/C(=C(/c1ccccc1)c1ccc(OCC[N+](C)(C)C)cc1)c1ccccc1 |  | 3.46% (inactive)
4 | N#C/C(=C\c1ccc(-c2cccc([N+](=O)[O-])c2)o1)C(=O)NCCN1CCOCC1 | 14.1 µM (active) | 
5 | CC[C@]12c3[nH]c4ccc(Cl)cc4c3CCN1C(=O)[C@@H](CC(=O)NCCCOC)C[C@@H]2C(=O)N1CCN(C(=O)c2ccco2)CC1 |  | 12.8% (inactive)
6 | COc1cc(C(=O)Nc2nccs2)cc(OC)c1OC | 14.1 µM (active) | 
7 | CCCCOC(=O)Cn1c(=O)n(CC(=O)OCCCC)c2cc(C)ccc21 |  | 12.5% (inactive)
8 | O=c1c2c(nc3n1CCCCC3)sc1c(O)cccc12 |  | -3.44% (inactive)
9 | CC(C)Cc1nnc(N)s1 |  | 35.4% (inactive)
10 | COc1ccc2ccccc2c1/C=N/NC(=O)c1cc(C)[nH]n1 |  | -6.93% (inactive)
11 | CC1=C(C(=O)OC(C)(C)C)C(c2ccc(Br)cc2)NC(=O)N1CCCC(=O)O (stereo unspecified) |  | 24.6% (inactive)
12 | CCn1nc(C(=O)NNS(=O)(=O)c2cc(/C=C/C(=O)O)cc(OC)c2OC)c2ccccc2c1=O |  | -16.4% (inactive)
13 | COc1cccc(NC(=O)CN(C)CC(=O)c2c(N)n(Cc3ccccc3)c(=O)n(C)c2=O)c1 |  | 6.73% (inactive)
14 | CN(C)S(=O)(=O)c1cccc(NC(=O)Cc2ccsc2)c1 |  | -5.68% (inactive)
15 | CCC(C)C1(C2CCCC2)NC(=O)NC1=O (stereo unspecified) |  | 5.9% (inactive)
16 | CCN(CC)C(CNC(=O)CSc1nnnn1-c1cccc(F)c1)c1ccco1 (stereo unspecified) | 25.1 µM (active) | 
17 | CSc1ncc(Sc2ccccc2)c(C(=O)O)n1 |  | 0.988% (inactive)
18 | CCOC(=O)C1CCN(C(=O)c2cccc(S(=O)(=O)N(CC)c3ccccc3)c2)CC1 |  | -1.31% (inactive)
19 | COc1ccc(C)cc1NC(=O)CSc1nc(SC)ns1 | 11.2 µM (active) | 
20 | CCOc1ccc(S(=O)(=O)N2CCN(C(=O)c3oc4ccccc4c3C)CC2)cc1 |  | -5.95% (inactive)
21 | CC(C)c1cc(C(N)=O)c(NC(=O)c2cccc(COc3ccc(Br)cc3)c2)s1 | 10 µM (active) | 
22 | Cc1c(C(=O)Nc2cccc(S(=O)(=O)N3CCOCC3)c2)oc2ccccc12 | 14.1 µM (active) | 
23 | O=C(COc1ccc(Cl)cc1)N1CCN(S(=O)(=O)c2ccc(Cl)cc2)CC1 |  | 7.75% (inactive)
24 | c1ccc(Nc2nc(N3CCOCC3)c3ccccc3n2)cc1 | 11.2 µM (active) | 
25 | O=C(O)c1ccccc1-c1ccccc1C(=O)Nc1nccs1 |  | 7.11% (inactive)
26 | COc1ccccc1CCC(=O)NNC(=O)c1ccncc1 |  | 0.729% (inactive)

Row | SMILES | Potency | activity change, negative = inhibition
27 | O=C(OCC(=O)N1CCCC1)c1ccc(Cl)nc1 |  | 0.0144% (inactive)
28 | COc1ccc(/C=C/C(=O)OCC(=O)NC2CCCCCC2)cc1OC |  | -10.7% (inactive)
29 | NS(=O)(=O)c1cccnc1Nc1cccc(Cl)c1 |  | -3.49% (inactive)
30 | CCCCNS(=O)(=O)CCNCc1ccccc1OC |  | 5.73% (inactive)
31 | Cc1ccc(NC(=O)CC(=O)Nc2ccc(C)cc2)cc1 |  | 3.38% (inactive)
32 | Cc1ccsc1C(=O)NNC(=O)COc1ccc(Br)cc1 |  | 19.3% (inactive)
33 | C=CC[n+]1c(-c2ccc(C)cc2)csc1NNC(=O)Nc1ccccc1 | 5.62 µM (active) | 
34 | Cc1ccc(F)cc1NC(=O)CSCc1c(C)noc1C |  | 7.86% (inactive)
35 | CCOC(=O)CSc1nnc(-c2cccc(Br)c2)o1 |  | 15.7% (inactive)
36 | O=C(Nc1ccccc1)Nc1nc2ccccc2s1 |  | -12.9% (inactive)
37 | COc1cc(C(c2c(NC(=O)c3ccco3)sc(C)c2C)N2CCOCC2)cc(OC)c1OC (stereo unspecified) |  | 5.51% (inactive)
38 | O=C(NCC1CCCO1)c1cc2c([nH]c3ccccc32)c(-c2ccc(F)cc2)n1 (stereo unspecified) | 1.58 µM (active) | 
39 | COc1ccc(CCNC(=O)C(=O)NCC2OCCN2S(=O)(=O)c2cccs2)cc1OC (stereo unspecified) |  | -16.4% (inactive)
40 | COc1ccc(C(=O)OCC(=O)Nc2ccc3[nH]c(=O)[nH]c3c2)c(OC)c1OC |  | -8.43% (inactive)
41 | CCCCC(=O)Nc1nc(C)c(-c2csc(Nc3ccc(Cl)cc3)n2)s1 | 8.91 µM (active) | 
42 | COc1cc(/C=C/C(=O)OCC(=O)N2CCOCC2)ccc1OCC#N |  | 3.73% (inactive)
43 | c1ccc2sc(NN=C3CCCC3)nc2c1 |  | -20.9% (inactive)
44 | O=C1/C(=C\c2cccnc2)CN(Cc2ccccc2)C/C1=C\c1cccnc1 | 6.31 µM (active) | 
45 | COC(=O)CCCCCN1C(=O)NC(c2ccc(-c3ccccc3)cc2)C(C(=O)OCc2ccccc2)=C1C (stereo unspecified) |  | 4.51% [at 8.37 µM] (inactive)
46 | N#CCC(=O)Nc1ccc(C(=O)OCC(=O)Nc2sc3c(c2C#N)CCCC3)cc1 |  | -2.61% (inactive)
47 | CCC(CO)Oc1cc(NC(=O)c2cccc(F)c2)c2ncn(C(C)C)c2c1 (stereo unspecified) | 0.562 µM (active) | 
48 | C=CCOc1cccc(C2C(C(=O)c3ccc(C)o3)=C(O)C(=O)N2CCCn2ccnc2)c1 (stereo unspecified) | inactive | 
49 | CC(C)c1cc(C(=O)N/N=C/C(Br)=C/c2ccccc2)n[nH]1 | 22.4 µM (active) | 
50 | O=C(NCCc1ccc(F)cc1)c1n[nH]c2ccccc12 |  | -2.17% (inactive)
51 | OCCCNc1nc(-c2ccccc2)c2cc(Cl)ccc2n1 |  | -24.5% (inactive)
52 | CCCn1cc(SCC(N)=O)c2ccccc21 |  | -9.3% (inactive)

Row | SMILES | Potency | activity change, negative = inhibition
53 | Cc1c(C(=O)Nc2ccccc2)sc2nc3n(c(=O)c12)CCCCC3 |  | 2.42% (inactive)
54 | CCCN=C1N(C)C[C@@H]2[C@@H]3C(=O)N(Cc4ccccc4)C(=O)[C@@H]3[C@](C)(C(=O)OC)N12 |  | 12% [at 8.37 µM] (inactive)
55 | Cc1cc(=O)n2nc(N3CCC(C(=O)Nc4c(F)c(F)c(F)c(F)c4F)CC3)sc2n1 |  | -8.41% (inactive)
56 | COc1ccc(C)cc1NC(=O)CSc1cccc[n+]1[O-] |  | 20.4% (inactive)
57 | O=C(NC1=CC(=O)c2ccccc2C1=O)c1ccccc1 | 6.31 µM (active) | 
58 | Cc1cccc(C)c1OC(=O)CSc1nnc(-c2ccccc2)o1 |  | -4.66% (inactive)
59 | Cc1ccc(NC(=O)COC(=O)C2CC2)cc1S(=O)(=O)N1CCOCC1 |  | 11% (inactive)
60 | Cc1ccc(C)c(OCC(=O)N2CCN(C(=O)c3ccco3)CC2)c1 |  | -2.2% (inactive)
61 | C=CC[C@H](CC(=O)NCCO)C(=O)N[C@@H](COC(=O)[C@@H](CC=C)Cc1ccc(F)cc1)Cc1c[nH]c2ccccc12 |  | -1.64% (inactive)
62 | C/C(=N/Nc1nc(-c2ccccc2)c(CC(=O)O)s1)c1ccccc1 | 12.6 µM (active) | 
63 | Cc1cc(C)c(CN2CCN(C(=O)Cn3ccc(NC(=O)OCc4ccccc4)nc3=O)CC2)c(C)c1 | 4.47 µM (active) | 
64 | CCCc1cc(=O)[nH]c2nnc(SCC(=O)Nc3nnc(SCC)s3)n12 |  | 13.1% (inactive)
65 | CCn1nc(C(=O)NNC(=O)C2CSC3(C)CCC(=O)N23)c2ccccc2c1=O (stereo unspecified) |  | -22.1% (inactive)
66 | CSc1nc(C)cc(SC(C(C)=O)C(=O)Nc2ccccc2)n1 (stereo unspecified) |  | 21.8% (inactive)
67 | CC(CC(=O)Nc1cc(C(F)(F)F)ccc1Cl)c1ccccc1 (stereo unspecified) |  | -7.71% (inactive)
68 | Cc1cc(/C=N/NC(=O)c2cccnc2)c(C)n1CC(C)C |  | 8.27% (inactive)
69 | COc1ccc(CC(=O)Nc2ccc3c(c2)CCC3)cc1S(=O)(=O)N1CCOCC1 |  | -3.24% (inactive)
70 | Cc1ccc(CN(C)CC(=O)Nc2cccc([N+](=O)[O-])c2)o1 |  | -24.5% (inactive)
71 | O=[N+]([O-])c1cc2ccccc2nc1-c1ccccc1 |  | -18.8% (inactive)
72 | COc1ccccc1CNC(=O)c1ccc(CS(=O)(=O)c2ccccc2)o1 |  | 5.83% (inactive)
73 | CCc1c(Nc2ccccc2Cl)nc(N)[nH]c1=O | inactive | 
74 | O=C(NCCc1ccc(F)cc1)c1ccc(S(=O)(=O)N2CCCCC2)cc1 |  | -27.2% (inactive)
75 | COc1cc(/C=C2\CCCc3c2nc2ccccc2c3C(=O)O)cc(Cl)c1O |  | 8.48% (inactive)
76 | CC(=O)c1c(C)[nH]c(C(=O)OCC(=O)Nc2sc3c(c2C#N)CCCC3)c1C | 12.6 µM (active) | 
77 | O=C(c1ccc(F)cc1)N1CCC(C(=O)N2CCN(S(=O)(=O)c3ccccc3Br)CC2)CC1 |  | 15.5% (inactive)
78 | O=c1oc2ccccc2c(=O)c2ccccc12 |  | -4.58% (inactive)

Row | SMILES | Potency | activity change, negative = inhibition
79 | Cc1cc(NC(=O)CSc2nnnn2-c2ccc(F)cc2)no1 |  | 16.5% (inactive)
80 | O=C(O)c1ccc(NN=CC2=C(N3CCOCC3)/C(=C/c3ccccc3)CC2)cc1 |  | 40.3% (inactive)
81 | CCOc1ccc(NC(=O)COC(=O)C2CCC(=O)N2)c([N+](=O)[O-])c1 (stereo unspecified) |  | 21.4% (inactive)
82 | O=C(NCC1CCCO1)c1cc2c(s1)CCCC2 (stereo unspecified) |  | -18.7% (inactive)
83 | COc1ccc(CCNC(=O)COc2cc(C)cc3oc(=O)c(C)c(C)c23)cc1OC |  | 24.8% (inactive)
84 | Cc1ccc(NC(=O)C2CC2)cc1S(=O)(=O)N1CCOCC1 |  | 7.05% (inactive)
85 | COc1ccc2c(CC(=O)NNC(=O)c3ccccc3F)coc2c1 |  | 6.42% (inactive)
86 | CC(C)OC(=O)c1ccc(NCc2cc(O)ccc2O)cc1Cl | 6.31 µM (active) | 
87 | Cc1c(C)n2c(SCC(=O)N3CCCC3)nnc2[nH]c1=O |  | 12.3% (inactive)
88 | O=C(COC(=O)c1cccs1)Nc1ccccc1Cl |  | 7.58% (inactive)
89 | CN1C(C(=O)NCC2CC2)CC2Cn3c(nc4ccccc43)C21 (stereo unspecified) |  | 22.1% (inactive)
90 | COc1ccc(N2CCN(S(=O)(=O)c3ccc4c(c3)NC(=O)C(C)C(=O)N4)CC2)cc1 (stereo unspecified) |  | 0.721% (inactive)
91 | COc1cccc(NC(=O)C2CCCN2C(=O)OCc2ccccc2)c1 (stereo unspecified) |  | 13.3% (inactive)
92 | CC(=O)CSc1nc(CCc2ccccc2)c(C#N)c(=O)[nH]1 |  | 8.11% (inactive)
93 | COc1ccc(C(CNC(=O)c2cc(S(=O)(=O)Nc3cccc(C)c3)ccc2C)N2CCCC2)cc1 (stereo unspecified) |  | -23% (inactive)
94 | COc1ccc(NC(=O)CC2SC(N3CCCCC3)=NC2=O)cc1OC (stereo unspecified) |  | 17.1% (inactive)
95 | Cc1ccc(-c2nc(CS(=O)CC(=O)NC3CCCC3)c(C)o2)cc1 (stereo unspecified) |  | -19.2% (inactive)
96 | Cc1cc(C(=O)OCC(=O)Nc2c(F)cccc2F)c(C)n1C1CC1 |  | 13.6% (inactive)
97 | Cc1ccc(S(=O)(=O)N2CCOCC2)cc1NC(=O)COC(=O)c1cnccn1 |  | 0.865% (inactive)
98 | O=C(NCCCN1CCOCC1)c1cn(-c2ccccc2)nc1-c1ccc(F)cc1 |  | -20.5% (inactive)
99 | CCOc1ccc(CNC(=O)C2CCCN(c3nnc(C)c4c(C)n(-c5ccccc5)nc34)C2)cc1 (stereo unspecified) |  | -15.1% (inactive)
100 | NC(=O)c1ccc(CN2CCC(Cc3ccccc3)CC2)cc1 | 11.2 µM (active) | 
101 | CC(C)C(NC(=O)c1c(F)cccc1F)C(=O)NNC(=O)c1ccccc1 (stereo unspecified) |  | 7.93% (inactive)

Source: PubChem BioAssay AID651820 (National Center for Advancing Translational Sciences (NCATS), 2012)
